Reference: the supplement of paper PMC10105736
A number with no mark means an inactive call.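 How the source made its calls: active = MAPPIT score above the 99th percentile of random reference set scores in the same batch; inactive = at or below it.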

Key:
Assay in all cases: MAPPIT interaction score (arbitrary units); higher = stronger binary interaction signal, active = hit call of the paper
[1] = target: jvl; settings: pair source set: RRS
[2] = target: kappaB-Ras; settings: MAPPIT configuration: N-N; pair source set: DPIM
[3] = target: l(3)neo38; settings: MAPPIT configuration: N-N; pair source set: Lit-BS-16
[4] = target: laza; settings: MAPPIT configuration: N-N; pair source set: screen_2
[5] = target: lola; settings: pair source set: RRS
[6] = target: lwr; settings: MAPPIT configuration: N-N
[7] = target: mal; settings: MAPPIT configuration: N-N; pair source set: Lit-BS-16
[8] = target: otp; settings: MAPPIT configuration: N-N; pair source set: screen_2
[9] = target: mei-P22; settings: MAPPIT configuration: N-N; pair source set: screen_2
[10] = target: mira; settings: MAPPIT configuration: N-C; pair source set: Lit-BM-16
[11] = target: nos; settings: pair source set: Lit-BM-16
[12] = target: mnb; settings: MAPPIT configuration: N-N; pair source set: Finley_Y2H
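Further: HEK293T cells with Epo stimulation, STAT-responsive firefly luciferase reporter, fold induction versus unstimulated cells divided by the larger fold induction of two negative controls lacking either bait or prey.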

B1: TH1 (protein)
chain: MEVEYDDSGWQGRAKGQTNPEETLEDNPQKTIQECLEKFLTPDYIMEPGIFTQLKRYFQSGGSPEEVISMLSENYKAVAQMANLLAEWLILAGVKVTEVQAMVENHLKEMILKSFDPKKADTIFTEEGETPDWLTEMIDHYTWRSLIYRLAEEYPDCLMLNFTIKLISDAGFQSEITSISTAAQQIEVFSRVLKTSIVKFLNNPDDVHGAIQECARMVCHGQHTYVYSQVLIQVLSQEQKGGFNMKRLSQEIIKYALQNNQNVTPITMALNGSAVYPQACQALTSMLTRNTLNPADITVLFRNYSGSDPPPIDLIRNPQFLELLVDALFRSGVKINPEHKPKYMFLLAYASAVIDQPAKKRPMTERMLNKEELKSTIQAIEKAHTICNVDQGSTELIAELQTLYNCIKYPVVGVGVIRWIENVVMEPSYFKLSTDSCPTHLAVLDEVAAVHPTLQQQILFLLIRLFESKQDELEILVQLEMKKMILDRMVNLLTRGCVVPVLRYIKQCCAIEDTDISLIRYFVTEVLETITHPYSPEFVQLFLPMVENEEITGTMRGEGDNDPVSEFIVHCKAHYTTV
B1 showed an MAPPIT interaction score ([1]; MAPPIT configuration: N-C) of 0.00492 and an MAPPIT interaction score ([1]; MAPPIT configuration: N-N) of -0.0162.

B2: Cp1 (protein)
chain: MNHLGVFETRFRPRTRHKSQRAQLIPEQITMRTAVLLPLLALLAVAQAVSFADVVMEEWHTFKLEHRKNYQDETEERFRLKIFNENKHKIAKHNQRFAEGKVSFKLAVNKYADLLHHEFRQLMNGFNYTLHKQLRAADESFKGVTFISPAHVTLPKSVDWRTKGAVTAVKDQGHCGSCWAFSSTGALEGQHFRKSGVLVSLSEQNLVDCSTKYGNNGCNGGLMDNAFRYIKDNGGIDTEKSYPYEAIDDSCHFNKGTVGATDRGFTDIPQGDEKKMAEAVATVGPVSVAIDASHESFQFYSEGVYNEPQCDAQNLDHGVLVVGFGTDESGEDYWLVKNSWGTTWGDKGFIKMLRNKENQCGIASASSYPLV
In the case of B2, the MAPPIT interaction score [2] is reported as 0.259.

B3: Pdk1 (protein)
chain: MKCKSWSNKINNYVVRKIKSIKINGTQQQLQLPGSGASGIAAAAVITVASDCGENCSSNGTEHQQHFNIATTTATSATEATMPAMAKEKASATVSLGESNFRDINLKDLAVVVEAASRLHHQQNVCGCGAVSSTENNNNSRYGSSKYLTNGHTSPLAAAVASNSSSVATTPHCRMLHNCSLQQYQNDIRQQTEILDMLRQQHQQGYQSQQQQQQPQQQQEQQQQQEQSQQQQQLQNPAPRRSPNDFIFGRYIGEGSYSIVYLAVDIHSRREYAIKVCEKRLILRERKQDYIKREREVMHQMTNVPGFVNLSCTFQDQRSLYFVMTYARKGDMLPYINRVGSFDVACTRHYAAELLLACEHMHRRNVVHRDLKPENILLDEDMHTLIADFGSAKVMTAHERALATEHCSEQRRSNSDEDDEDSDRLENEDEDFYDRDSEELDDGDDEQQQEEMDSPRHRQRRYNRHRKASFVGTAQYVSPEVLQNGPITPAADLWALGCIVYQMIAGLPPFRGSNDYVIFKEILDCAVDFPQGFDKDAEDLVRKLLRVDPRDRLGAQDEFGYYESIRAHPFFAGIDWQTLRQQTPPPIYPYLPGVSQDEDFRSSYTVPGDLEPGLDERQISRLLSAELGVGSSVAMPVKRSTAKNSFDLNDAEKLQRLEQQKTDKWHVFADGEVILKKGFVNKRKGLFARKRMLLLTTGPRLIYIDPVQMIKKGEIPWSPDLRAEYKNFKIFFVHTPNRTYYLDDPEGYAIHWSEAIENMRKLAYGDPSSTSAVSCSSGSSNSLAVISNSSAASSSNSPTVKRSSPVNAPQASTASDNRTLGSTRTGTSPSKKTASK
In the case of B3, the MAPPIT interaction score [3] is reported as 1.81.

B4: Es2 (protein)
chain: MSATTRTPATPGTPGTPGSLAMEVARVQNSALAEFKKPTAMVRHKNKPKILTEEKYIEEMSKIIQRDFFPDLERLRAQNDYLDAESRRDFVQMAEIRERYSLGRISGTGRSTSRRNNAMSPATFETPVSQAKCSNTPLPNSRATDTPFSTDGSEKSDAEGRDTTAKLSLDAFLQKYTSEDNQSFQEIIETAEAKLRQKYAVLYNHEKLSAEQLQRALMLPSIETQFEEPDPLRKIETWNYTNMNSIMYVPDGVEYTEEERVQLAERKQSIQHNATRLPDEAKHREMDTKKLNDEVPQNGAGGATATPKVRGFDLLRSPSPRPGEAFSPIMTWGEIDGTPFRLDGGDTPLRPTQGPSFRINENSRRENIAIALAERVSERMRNQKQMALDTARRNIGSPLIRTNMERLASMSPAAQLLATGKLGIRGTPRLRHTPSPMSGRKRKVTPGVVRSTNTPILGEPKPKQQAKISTPAKNVTIDTGSTLTDDLLKIPTKRRTAADFF
B4 showed an MAPPIT interaction score [4] of 0.373.

B5: CG3262 (protein)
chain: MERLLINTIWRSYATKLTGSQVKLMARGLPKKQPIIGVQDIIVVASGKGGVGKSTVAVNFACSLAKLGKRVGLLDGDIFGPTIPLLMNVHGEPVVNDKNLMIPPQNYNVKCLSMGMLTPVETSVIWRGPLVMSAIQRLLKGTDWGLLDVLVIDTPPGTGDVHLSLSQHAPITGVILVTTPHTAAVQVTLKGASMYEKLNVPIFGVVENMKYTICQNCNQRLEFFKDSRISSLPRKLISLPLDSRIADSNESGVPVVIKYPDSKYSYLFTQLAEEITQILNEQRCNQNQNNSAH
Work on B5 yielded an MAPPIT interaction score ([5]; MAPPIT configuration: N-C) of 0.425 and an MAPPIT interaction score ([5]; MAPPIT configuration: N-N) of 0.0633.

B6: pcs (protein)
chain: MSSAEDGELDPQIQIELENLNSATDEINKLEIELEEANSTFRILLNESTRRLKVSSKKLGNCIEKARPYYEALDKAREAQIECQKAAVKFQRANEIHAAAKETVALAEQRFMSNSHEWQFDNAWQEMLNHATQKVMDAETQKADCHAEHQRLTKLFNAAEQKLQQLEDRFRRSINKSRPYFEEKQVCQDQLQTQKNRIQELQQQVAGAKSTYSTALRNLERISEDIHRQRGDFPTPPGPREPGVGAELNSPTSSALPSLPDFQLELEKCDYPSIAGSQMSLGAKTPQAAAETEDEEDACDYDETGAGELRGVVDERDLEALRQKVKILAVRPIEGGDGQQQNDVWEHELKATVDKLDHLMMLKETAKRQQTNRLKSTEQRPDSLGAEALKRHCDVVEVKVTSCATTASLPVTPHHQLNHLAPPTPIKKLQQQLAPLPSVNVSMRELPLLARLSNELLDRSSAAFGGVRKTLRRRSLE
In the case of B6, the MAPPIT interaction score ([6]; pair source set: Curagen_low_conf) is reported as -0.177.

B7: CG12259 (protein)
chain: MAHYKGAASEAGRAAQLMKKREIQQQEIEFRKKKIEEELKLDKIENKFATHYDAVEQQLKSSTIGLVTLDEMKAKQEDIVREREKKLAQKKDEKDREKQRALEAIQAEKNKQKRQIQALSFNLDDDEEEEEEDDEDHDKKQLKIKQEDQPKPKWTEIKEDILPIKKKKICKNPDVDTSFLPDREREEQENRLREQLRQEWVMQQAELKDEDISITFSYWDGSGHRRNVLMKKGNSIYQFLQKCLELLRKEFIELKTVMADQLMYVKEDLILPHHYSFYDFIVTKARGKSGPLFQFDVHDDVRMISDASVEKEESHAGKVLLRSWYERNKHIFPASRWEPYDPTKSYDKYTIKDKDKSKK
In the case of B7, the MAPPIT interaction score ([6]; pair source set: Finley_Y2H) is reported as 0.18.

B8: cN-IIIB (protein)
chain: MGFDEKREPTGGRLRLQDIPALTQDHCRMRDPAEVERIINEFVIGGPERMQIVSDFDYTITKQRTEDGGAVPSSFGIFNACQSLPENFKAETDKLYHKYRPIEIDPHMPIAEKVQYMIEWWTKSGELTSGFPFDQSEIDQIASKYTHALRDRTHEFFADLQRLGIPTLVFSAGLGNSVVSVLRQANVLHPNVKVVSNFLQFRDGLLDGFQQPMIHTFNKNETVLNETSEYYDLVHTRDHIIVMGDSIGDADMASGVPASSHIMKIGFLFDHVEANMKKYMDTFDIVLVDDQTMDVPRTLLSLIEKQHKLNLEAPKQSSL
B8 showed an MAPPIT interaction score [7] of 1.36 and an MAPPIT interaction score [8] of -0.311.

B9: mei-P22 (protein)
chain: MDRTTVVPSPASTYCSFMGGSQHSPLRRSQRLIDKENRDLQKIPPKSLSPQLFGNTEDDYSELLLQQGKVVHLKPAAKLVPVRSSDNLVHLGSRDKVVPLKTSNRIVHLKPPYKIIHLKSLDEVEKTVKKKNNIQKEVHQRNSQRRSIQCTPKKRGRKPKQPAKKLQSRISTDQLGSTPSPSKLPAKYPAHFVHQLPPAEDSSCATRRRSLSAPAMQLSDLSLTPDEIQTPERRGEIVNKSPSDLDSDVSLNFSLSDSIGEIFGTKDISSILTMQRPRQYILLEEHLPTLATMLNVDLERLRCVLDITQGLSHEQILRFPIKHEEDELEVP
For B9, the MAPPIT interaction score [9] was 4.86 (active).

B10: brat (protein)
chain: MASSPTPSLDSMRGGANSIESYEHAGYLSDSPLTLSGSSPPASDSAICSDEYTGGSSVKSRSEVTVINGHHPISASVSSSSSASSSSCSSSSSSSSSSSSSSSSTSGLSGCGSTSSSVISANNVASSNGPGVIGSNLQSSNNGGNSGISSLVVGAGKGSNSSSNSSSSNTSANGSPPRCTACKSKCSDAVAKCFECQSYLCANCVTAHEFMHCFNGHNVCLIKGFEASTTGTPLSVGSPSNNPASNEFKYASSLTMMLQQQQQLDSQQQQQQQQLLPAQPMSQLSKIVLAAAAQANSQEQQREDSIYGSLHPQQQQQQQQQQQRQLFCPRHKQELLKFSCRTCCILVCKECIVLEHSTGLHELENVQSPGMTTSTGSTANESALQTLLADMRGKIGEIVGIAGNSDQNLTKVKLQYQKAHNELNETHQFFASMLDERKTELLKELETLYTAKVNSNNSWQQRSRDLIDKGLATCEAVERSPAPPSSLLTEALLLRKSLEQQLQTGIQEMQLPFEIEFMSNYQSIQAGVRNTFGYIRANSSDGGPTGMSLTSNGHGKQPPIARPTQSASNSSASSAGSGHHGHHQQSHHHGHHNHHQTAHHQQLQAQSSLHGLGLGLSGASLLDSSSSAGGAVGAFSNGGLLLGGRDRNALAVEQHFGELMPKRGGGGYTGSNGSATSAVAHYNPYEKWSNGGSDNLFSSVTSGVSGSSAVADAFASLSAVGGSVVSGAGAGGSTVSSESLLDLTNKLLSATIYPPKSQIKRQKMIYHCKFGEFGVMEGQFTEPSGVAVNAQNDIIVADTNNHRIQIFDKEGRFKFQFGECGKRDSQLLYPNRVAVVRNSGDIIVTERSPTHQIQIYNQYGQFVRKFGATILQHPRGVTVDNKGRIIVVECKVMRVIIFDQNGNVLHKFGCSKHLEFPNGVVVNDKQEIFISDNRAHCVKVFNYEGQYLRQIGGEGITNYPIGVGINSNGEILIADNHNNFNLTIFTQDGQLISALESKVKHAQCFDVALMDDGSVVLASKDYRLYIYRYVQLAPVGM
B10 gave an MAPPIT interaction score [10] of 1.62, an MAPPIT interaction score ([11]; MAPPIT configuration: N-C) of 0.0947 and an MAPPIT interaction score ([11]; MAPPIT configuration: N-N) of 0.243.

B11: CG6153 (protein)
chain: MPHGHSHDHGGCSHEASDVDHALEMGIEYSLYTKIDLDNVECLNEETDGQGKSVFKPYEKRQDLSKYVESDADEELLFNIPFTGNIKLKGIIISGANDDSHPNMVKIFKNRPRMTFDDARAKPDQEFQLTRDARGEIEYSPKVVTFSSVHHLSLYFPSNFGEDITRIYYIGLRGEFTEAHYHGVTICNYESRANAADHKEKAFDGVGRAIQ
With B11 the MAPPIT interaction score [12] was 1.74.
